# Reference: PubChem BioAssay
# A number with no mark means an inactive call.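 How the source made its calls: active means compound raises insulin release from rat beta cells at 5 mM glucose, no numeric limit stated; inactive means the rest.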
# Assay: stimulators of insulin release from INS-1E, primary screen, cell-based, 5 mM glucose, NPC library (AID 1117329); further: reference of the scale not given here
# Details: rat INS-1E insulin secretion, at 10 µM, active compounds read high
row,SMILES,insulin secretion stimulation [%]
1,Cc1ncc(COP(=O)(O)O)c(C=O)c1O,-0.8
2,CCCCCOc1ccc(C2SC(=O)NC2=O)cc1OCC (stereo not given),0.7
3,CC1(C)S[C@@H]2[C@H](NC(=O)Cc3ccccc3)C(=O)N2[C@H]1C(=O)O (tested in a mixture with another compound),-0.8
4,CC[C@@]1(c2ccccc2)NC(=O)N(C)C1=O,-0.2
5,CC(=O)CCC(=O)O,2
6,C=Cc1c(C)c2cc3nc(cc4[nH]c(cc5nc(cc1[nH]2)C(C)=C5CCC(=O)O)c(CCC(=O)OC)c4C)[C@@]1(C)C3=CC=C(C(=O)OC)[C@@H]1C(=O)OC,1.5
7,CS(=O)(=O)c1ccc(-c2cn3ccccc3n2)cc1,0.9
8,C[C@@H]1C[C@H]2[C@@H]3CCC4=CC(=O)C=C[C@]4(C)[C@@]3(F)[C@@H](O)C[C@]2(C)[C@@]1(O)C(=O)COC(=O)c1ccncc1,-1
9,COc1cc(S(N)(=O)=O)cc(C(=O)O)c1OC,1.2
10,C/C=C/C=N/NC(=O)c1ccncc1,-2.2
11,Cc1ccccc1N1CCN(CCc2nnc3n2CCCC3)CC1,0.9
12,O=C(CCOCCOCCOCCOCCC(=O)Nc1c(I)cc(I)c(C(=O)O)c1I)Nc1c(I)cc(I)c(C(=O)O)c1I,0.1
13,O=C(CN1CCNCC1)NC1CCCCC1,5
14,CCN1C(=O)c2ccccc2C1Nc1ccc(OCCN2CCCCC2)cc1 (stereo not given),18.5
15,CCCCCCCCCCC(CO)CCCCCCCC (stereo not given),-0.5
